Sampled rows, rich in hits. Any-hit rate of the full collection: about 2.4%.
WRN helicase inh = qHTS for Inhibitors of WRN Helicase; Bifunctional 3'-5' exonuclease/ATP-dependent helicase WRN (Homo sapiens), Q14191; WRN helicase unwinding, fluorescent forked duplex, kinetic; Potency, µM (doses to about 114 µM), usual class: inhibitors; 360,000 tested, 0.46% active; also: nearly all actives have a fitted effect of over 55% in size
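Screening of the MLSMR collection measured strand separation of a quenched forked DNA duplex (100 nM) by 20 nM WRN with 2 mM ATP, all final. Compounds were preincubated with enzyme 15 min at room temperature.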
POLB inh = qHTS Assay for Inhibitors of DNA Polymerase Beta. Pol beta primer extension/strand displacement, fluorescence kinetic. Potency, µM (titrated, usually from 114 µM), usual class: inhibitors. 340,000 tested, 1.3% active. AID 485314, 2010
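Homogeneous kinetic assay of primer extension and strand displacement by 10 nM Pol beta, preincubated 15 min at room temperature with compound before 50 nM substrate (final) was added. Read at 0 and 10 min; four-parameter Hill fit.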
FEN1 inh = qHTS Assay for the Inhibitors of Human Flap endonuclease 1 (FEN1); P39748; Recombinant FEN1 flap cleavage, fluorescence, 15 min; Potency, µM (series often up to 114 µM), most hits filed as inhibitors; 390,000 tested, 0.35% active; AID 588795, 2011; also: nearly all actives have a fitted effect of over 65% in size
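Quantitative HTS format: each compound was titrated, incubated with 10 nM nuclease for 15 min at room temperature, then challenged with flap substrate at 50 nM final. Signal change over 15 min gave concentration–effect curves.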
Pol kappa inh = qHTS for Inhibitors of Polymerase Kappa; purified Pol kappa, fluorescent DNA synthesis assay, 10 min; DNA polymerase kappa (Homo sapiens), Q9UBT6; Potency, µM (top dose mostly 107 µM), hits mostly inhibitors; 400,000 tested, 0.53% active; AID 588579, 2011
Target sequence (Q9UBT6 whole entry, looked up): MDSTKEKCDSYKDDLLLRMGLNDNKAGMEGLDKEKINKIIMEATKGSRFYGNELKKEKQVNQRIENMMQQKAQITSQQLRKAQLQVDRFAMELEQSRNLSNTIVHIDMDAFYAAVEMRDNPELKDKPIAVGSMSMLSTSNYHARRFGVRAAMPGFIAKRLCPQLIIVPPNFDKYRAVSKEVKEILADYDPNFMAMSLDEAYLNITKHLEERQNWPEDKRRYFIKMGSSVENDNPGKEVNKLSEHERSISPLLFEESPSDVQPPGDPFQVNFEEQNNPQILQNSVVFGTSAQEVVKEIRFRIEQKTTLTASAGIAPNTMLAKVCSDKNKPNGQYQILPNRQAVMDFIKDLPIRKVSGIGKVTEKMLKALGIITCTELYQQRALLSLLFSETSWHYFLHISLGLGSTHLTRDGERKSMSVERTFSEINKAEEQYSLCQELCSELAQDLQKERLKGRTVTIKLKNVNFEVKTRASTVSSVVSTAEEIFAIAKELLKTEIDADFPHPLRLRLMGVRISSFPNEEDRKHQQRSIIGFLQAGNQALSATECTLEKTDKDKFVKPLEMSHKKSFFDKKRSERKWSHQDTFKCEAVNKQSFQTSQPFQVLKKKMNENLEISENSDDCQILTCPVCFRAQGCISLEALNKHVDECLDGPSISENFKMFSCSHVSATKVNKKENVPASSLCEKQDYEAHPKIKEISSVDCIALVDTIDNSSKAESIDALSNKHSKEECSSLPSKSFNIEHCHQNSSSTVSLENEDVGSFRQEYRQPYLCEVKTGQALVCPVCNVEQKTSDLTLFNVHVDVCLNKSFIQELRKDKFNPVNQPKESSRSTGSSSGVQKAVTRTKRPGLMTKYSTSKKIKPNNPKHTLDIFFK
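Readout: fluorescence, taken kinetically at 0 and 10 min. Conditions: 10 nM Pol kappa, 15 min RT compound preincubation, 50 nM substrate final. Controls: enzyme-free buffer wells.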
POLI inh = qHTS for Inhibitors of Polymerase Iota; Pol iota fluorescent replication assay, 10 min; Potency, µM (highest dose often 115 µM), most hits filed as inhibitors; 390,000 tested, 1% active; AID 588590, 2011
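Pol iota at 10 nM preincubated 15 min with compounds at room temperature; reaction started with fluorescent substrate, 50 nM final. Fluorescence read kinetically at 0 and 10 min; buffer-only wells as negative control.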
Pol eta inh = qHTS for Inhibitors of Polymerase Eta. DNA polymerase eta (Homo sapiens), Q9Y253. recombinant Pol eta, fluorescent DNA replication assay. Potency, µM (highest dose often 114 µM), hits mostly inhibitors. 390,000 tested, 1.2% active. AID 588591, 2011
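Pol eta at 10 nM preincubated with compounds 15 min at room temperature; reaction started with fluorescent substrate (50 nM final) and read kinetically at 0 and 10 min.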
A number is an active result; n = inactive; u = inconclusive; x = no result given; ! = not active in a repeat; [ ] = another dose, or the depositor's remark. Calls follow the shape of the dose curve; as a rule, active = well fitted curve in the direction sought with a large enough effect; inconclusive = small, poorly fitted or top-dose-only effect, or another doubt; inactive = no such curve, though single readings can be large; an effect the other way counts as inactive or inconclusive.

SMILES	WRN helicase inh	POLB inh	FEN1 inh	Pol kappa inh	POLI inh	Pol eta inh
CCOc1ccc(-c2cc(C)n3nc(C(=O)Nc4cc(Cl)ccc4O)cc3n2)cc1	x	7.1µM	n	n	79µM	u
O=C(CSc1ccccc1)Nc1nnc(COc2ccc(Cl)cc2)s1	u	20µM	n	n	n	u
COc1ccccc1/C=C/C(=O)Nc1nc2n(n1)C(c1ccc(F)cc1)C=C(c1ccccc1)N2 (configuration not stated)	x	n	n	n	n	n
O=C(CNC1=NCCS1)c1c[nH]c2ccccc12	x	x	n	n	n	x
O=c1cc(-c2ccc(O)cc2)oc2c(C3OCC(O)C(O)C3O)c(O)c(C3OC(CO)C(O)C(O)C3O)c(O)c12 (configuration not stated)	n	18µM	u	50µM	u	7.9µM
O=C(O)c1cccc(Cn2c(Cl)c(/C=N/NC(=O)c3cc4ccccc4cc3O)sc2=O)c1	39.8µM	11.2µM	17.8µM	31.6µM	8.91µM	6.31µM
Cc1cccc(CN2C(=O)N(c3ccc(C(C)C)cc3)S(=O)(=O)c3ccccc32)c1	x	n	n	n	n	n
Cc1ccc(NC2=C(NCCO)C(=O)c3ccccc3C2=O)cc1	n	n	n	n	20µM	n
O=c1cc(O)c2ccc(O)cc2o1	n	n	n	n	n	n
c1coc(CNc2ncnc3c2nc2n3CCCC2)c1	x	x	n	n	n	x
CC[C@@]1(O)C[C@H](O[C@H]2C[C@@H](N(C)C)[C@@H](O[C@H]3C[C@@H](O)[C@@H](O[C@H]4CCC(=O)[C@@H](C)O4)[C@@H](C)O3)[C@@H](C)O2)c2c(cc3c(c2O)C(=O)c2c(O)cccc2C3=O)[C@H]1C(=O)OC	x	x	x	4.5µM	x	x
Cc1cc(C(=O)COC(=O)Cc2ccc(Cl)cc2)c(C)n1C	n	x	n	u	35µM	u
COCCCn1cnc2c(c1=O)c1nc3ccccc3nc1n2-c1ccc(C)cc1	n	35µM	n	n	n	n
CC(C)C(=O)Nc1ccc(-c2nnc(-c3ccccc3)o2)cc1	n	45µM	n	n	n	n
CCCCCCCC/C=C/CCCCCCCCOP(=O)([O-])OCC[N+](C)(C)C	x	x	x	n	x	x
COc1cccc2sc3ccc(NCc4ccc5c(c4)OCO5)cc3c(=O)c12	n	u	u	79.4µM	15.8µM	n
CC(C)c1nnc(NC(=O)c2nc(S(=O)(=O)Cc3ccccc3F)ncc2Cl)s1	n	n	n	n	u	n
Oc1cc(Nc2ccccc2)cc2cccnc12	x	x	n	n	n	n
Cc1noc(NS(=O)(=O)c2ccc(NC(=O)Nc3ccc(Cl)c(Cl)c3)cc2)c1C	n[11.6 µM]	u	n	n	u	50.1µM
Cc1cn([C@H]2C[C@H](O)[C@@H](/C=C/C(=O)NCCc3ccc4ccccc4c3)O2)c(=O)[nH]c1=O	n	x	x	x	x	x
CCOc1ccc(NC(=S)NC(=O)/C=C/c2ccco2)cc1	n	n	n	n	n	n
CCNc1ccc(Br)cc(C(=O)/C=C/c2ccc(Cl)cc2Cl)c1=O	u	13µM	u	u	8.9µM	14µM
COc1ccc(C=C2CS(=O)(=O)CC(=Cc3ccc(OC)cc3)C2=O)cc1	n	x	x	x	x	50.1µM
Cc1ccc(-c2cc(C(=O)NCc3cnn(C)c3)c3cc(Br)ccc3n2)cc1	n	n	n	n	n	79µM
Cn1c(C(=O)NN)cc2cc(Oc3ccccc3)ccc21	n	n	n	n	n	n
SMILES	WRN helicase inh	POLB inh	FEN1 inh	Pol kappa inh	POLI inh	Pol eta inh
Cc1ccn2c(=O)nc(SCC(=O)N3CCN(c4ccccc4)CC3)nc2c1	n[11.6 µM]	x	n	n	50.1µM	20µM
O=C(CCCc1c[nH]c2ccccc12)NCCc1c[nH]c2ccccc12	n	n	n	n	n	89µM
Fc1ccc(C2=Nc3cccc4cccc(c34)N2)cc1	n	n	n	n	n	n
CCN(CC)C(=O)c1ccc(COc2ccc(Cl)c(C)c2)o1	n	89.1µM	n	n	n	n
O=[N+]([O-])c1ccc(Cl)c(-c2ccc(/C=N/c3c(-c4ccco4)nc4ccccn34)o2)c1	n	50µM	n	n	u	n
Cn1c(=O)c2[nH]c(NCCCN3CCOCC3)nc2n(C)c1=O	n	89.1µM	n	n	n	n
C[C@@](N)(Cc1ccc(O)c(O)c1)C(=O)O	x	x	x	3.55µM!	x	x
C[C@@H](c1ccccc1)N1C[C@H](COCc2ccccc2)Oc2cc(N3CC[C@H](N(C)C)C3)ccc2S1(=O)=O	n	x	x	x	x	x
Cc1ccc(C)c(OCCC(=O)OCC(=O)N2c3ccccc3NC(=O)C2(C)C)c1	n	x	n	n	u	n
COc1ccc(/C=C2/SC(=S)N(CCC(=O)O)C2=O)cc1	n	n	n	n	n	n
Cc1ccc(NCC(O)Cn2cnc3c2c(=O)n(C)c(=O)n3C)cc1 (configuration not stated)	n	13µM	n	n	n	n
CSc1nc(=S)c2[nH]c(=S)[nH]c2[nH]1	50.1µM	n	n	n	14.1µM	n
CCCN1CNc2c(c(=O)[nH]c(=S)n2CCc2cc(Cl)cc(Cl)c2)C1	x	x	n	n	n	x
O=C(Oc1coc(CSc2nnc(NC(=O)C3CC3)s2)cc1=O)c1c(F)cccc1F	n	20µM	n	n	u	u
COc1ccc(/C=C2\SC(=Nc3ccccc3)NC2=O)cc1	x	n	x	x	x	x
Cc1ccccc1-c1nnnn1C1CCS(=O)(=O)C1 (configuration not stated)	n	n	n	n	n	n
CCN(CC(=O)NC1CCS(=O)(=O)C1)S(=O)(=O)c1ccc(F)cc1 (configuration not stated)	n	16µM	n	n	n	u
O=C(/C=C/c1ccccc1)Nc1sc2c(c1C(=O)O)CCC2	n	n	n	u	u	n
COc1ccccc1-c1nn2c(-c3ccco3)nnc2s1	n	14.1µM	n	n	u	n
O=C(COc1ccccc1)NC1C(=O)N2C(C(=O)O)=C(Cl)CSC12 (configuration not stated)	n	n	n	n	u	u
NCc1csc(Nc2ccc(C(=O)c3ccccc3)cc2)n1	n	x	x	x	x	x
CC1(C)Cc2c(sc3[nH]c(=S)n(Cc4ccco4)c(=O)c23)CO1	n	n	n	n	n	n
O=c1c(Cl)c(N/N=C/c2ccc(Cl)cc2)cnn1-c1ccccc1	u	18µM	u	u	28µM	u
